In PubChem BioAssay AID652105 (National Center for Advancing Translational Sciences (NCATS), 2013) one finds max response data, which are given here for 78 molecules.

About 4,100 (1.2%) of roughly 330,000 compounds were called active. Roughly 2% stayed inconclusive and do not appear here. The list comes from a sample in which actives are over-represented; it also holds similar structures and randomly drawn compounds. Values without a mark were called inactive. How the source made its calls: active means max response of -50% or lower; inconclusive means between -30% and -50%; inactive means -30% or higher.
On the % scale 0 is the no-effect control and ±100 the full control effect.

Sequence of Phosphatidylinositol 5-phosphate 4-kinase type-2 alpha (Homo sapiens) (P48426 whole entry, looked up): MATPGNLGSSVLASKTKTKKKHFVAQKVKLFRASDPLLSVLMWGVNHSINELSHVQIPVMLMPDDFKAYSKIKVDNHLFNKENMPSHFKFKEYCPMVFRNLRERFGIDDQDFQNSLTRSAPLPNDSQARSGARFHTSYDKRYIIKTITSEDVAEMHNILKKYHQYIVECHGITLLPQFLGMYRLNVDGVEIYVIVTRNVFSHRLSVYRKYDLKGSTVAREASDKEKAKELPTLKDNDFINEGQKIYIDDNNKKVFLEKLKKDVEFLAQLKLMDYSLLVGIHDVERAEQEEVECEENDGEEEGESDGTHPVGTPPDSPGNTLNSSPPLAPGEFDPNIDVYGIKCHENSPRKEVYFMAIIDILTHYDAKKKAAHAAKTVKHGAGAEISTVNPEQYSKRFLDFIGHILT

In this assay the target is Phosphatidylinositol 5-phosphate 4-kinase type-2 alpha (Homo sapiens) (UniProt P48426). Nature of the assay: qHTS for Inhibitors of phosphatidylinositol 5-phosphate 4-kinase (PI5P4K). Further: value at the top dose of about 77 µM. The note with it: PI5P4Kalpha enzyme, ADP-Glo luminescence, 60 min; active compounds read low. Summed up:
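ADP-Glo luminescence end-point read after a 60 min room-temperature kinase reaction of PI5P4Kalpha plus substrate, initiated with ATP at 5 microM final. Buffer: 0.038 M HEPES pH 7.4, EGTA, 0.1% CHAPS, 5% DMSO.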
A general note: In qHTS, concentration-response curves come from the screen itself.
As to `CC(C)Cn1cc(-c2cncc3nccn23)cn1`, the max response was 1.47%.
For `COc1ccc(NC(=O)CNC(=O)Cc2ccccc2)cc1OC` the value was -2.31%; for `COc1ccc(OCc2n[nH]c(=S)n2N)cc1`, -58.2% (active); for `Cc1ccc(NC(=O)Cn2c(C)csc2=O)cc1`, 6.3%.
Under `O=C(NCc1ccc(F)cc1)c1cc(C2CCCCN2C(=O)c2cccs2)on1` (stereo not drawn) stands -3.15%; under `CCOc1ccc(-n2c(O)c(/C=N/Nc3nnc(C)c(=O)[nH]3)c3ccccc3c2=O)cc1`, -64% (active); under `CCCCCCN1CCN(C2CN(Cc3cn(Cc4ccc(F)cc4)nn3)S(=O)(=O)C2)CC1` (stereo not drawn), 0.312%.
Under `S=C(NCCc1ccccc1)Nc1ccccc1` stands -4.55%; under `CCOc1ccc(-n2c(O)c(/C=N/Nc3nc(C)cc(C)n3)c3ccccc3c2=O)cc1`, 3.69%.
For `COC(=O)[C@]12CCCCC=C1N(CCC1=CCCCC1)C(=O)[C@H](CC(=O)N1CCSCC1)C2`, the max response is 6.76%.
For `O=C(c1ccc(CS(=O)Cc2ccccc2Cl)o1)N1CCN(c2ccccc2)CC1` (stereo not drawn) the value was -2.59%; for `COC(=O)c1ccc2nc(-c3ccc(F)cc3)c(Cc3ccc(C)cc3)n2c1`, 0.932%; for `Cc1cccc(-c2cnc(C(O)c3cc(C)cc(C)c3)[nH]2)c1` (stereo not drawn), 0.164%.
Under `CC(=O)c1sc2nc(SCC(=O)N3CCCCC3)[nH]c(=O)c2c1C` stands -59.2% (active); under `COc1cccc(-c2cc3nc(NCc4ccccc4OC)n(C)c(=O)c3s2)c1`, 21.3%; under `O=C(Nc1ccc(Cl)cc1)C1Cc2c(-c3ccc4c(c3)OCO4)ccnc2O1` (stereo not drawn), -13.4%.
For `CC(C)N=C1CCCC1C(=S)SSC(=S)C1CCCC1=NC(C)C` (stereo not drawn) the value was -54.3% (active); for `CN1C(=O)/C(=C/c2ccco2)SC1=Nc1cccc(C(=O)O)c1`, -16.9%; for `O=C(NCc1ccc(F)cc1)c1cc(C2CCCCN2C(=O)c2ccccn2)on1` (stereo not drawn), -11.1%.
In the case of `Cc1ccc(/C=N/NC(=O)c2cc3ccccc3cc2O)o1`, the max response is -60.2% (active).
On to `COCc1c(N)c(C)nc(Cl)c1C#N`, for which the max response is -79.4% (active).
For `C[C@@H]1CN([C@H](C)CO)S(=O)(=O)c2ccc(C#C[C@@H](C)O)cc2O[C@@H]1CN(C)Cc1ccc(-c2ccccc2)cc1` the value was 2.03%; for `CCc1nc2c(OCCC3CCCCC3)cccn2c1N(C)C(=O)c1ccco1`, -1.87%.
For `CC(C)C[C@@H]1COc2cc(N3CCC[C@@H]3CO)ccc2S(=O)(=O)N1` the value was 2.99%; for `COc1ccc(S(=O)(=O)c2c[nH]c(=S)[nH]c2=O)cc1Cl`, -71.5% (active).
Under `CC(=O)Oc1ccc(Cn2c(C)c(C(=O)NCc3ccc(C#N)cc3)sc2=O)cc1` stands 2.41%; under `CCCCCc1c(Cc2ccccc2)ncn1CCc1ccccc1OC`, -4.89%; under `C=C1c2c(Cl)ccc(O)c2C(O)=C2C(=O)[C@]3(O)C(O)=C(C(N)=O)C(=O)[C@@H](N(C)C)[C@@H]3[C@@H](O)C12` (stereo partly drawn), -76.5% (active).
With `COc1ccc(OC)c2sc(NC(=O)C3COc4ccccc4O3)nc12` (stereo not drawn), the max response is 2.71%.
For `O=C1CSC(=S)N1/N=C/c1ccc(O)c([N+](=O)[O-])c1` the value was -104% (active); for `CC(=O)NCCc1nc2cc(NC(=O)c3ccccc3)ccc2n1C`, -3.2%.
Under `COc1ccc(C)cc1-n1nnnc1SCc1nc2ccccc2c(=O)[nH]1` stands -6.87%.
For `CCOc1ccccc1Nc1ccc(C(=O)O)cc1[N+](=O)[O-]` the value was -1.68%; for `O=C(/C=C/c1c(F)cccc1Cl)Nc1nn[nH]n1`, -56.7% (active); for `CC(=O)c1cccc(-c2cnc3c(NC=O)cc(-c4cccc(C(=O)N(C)C)c4)cn23)c1`, -9.37%.
For the molecule `O=C(CCCCCN1C(=O)c2cccc3cccc(c23)C1=O)NCc1ccco1`, the max response was 0.75%.
For `COc1cccc(CNS(=O)(=O)c2ccc3c(c2)CC(C)N3C(C)=O)c1` (stereo not drawn) the value was -2.98%; for `OC(c1ccc(Cl)c(F)c1)c1ncc(-c2ccccc2Cl)[nH]1` (stereo not drawn), 10.9%.
Take `C=C(C)C(=O)O[C@H]1C/C(C)=C\C(=O)/C=C(\C)[C@H](O)[C@@H]2OC(=O)C(=C)[C@@H]21`: the max response is -56.7% (active).
Under `CN1OC[C@@H]2CN(C(=O)c3cccc4ccccc34)[C@H](c3ccc(N4CCCCC4)cc3)C[C@@H]21` stands -0.774%; under `CCCCN(C=O)c1c(CC)nc2c(OCCC3CCCCC3)cccn12`, -11.5%.
Turning to `CCCNC(=O)C1(C)CCN1C(=O)Cc1ccc(-c2ccccc2)cc1` (stereo not drawn), the max response is -2.28%.
Turning to `Cc1cccc(CNC(=O)c2sc(=O)n(Cc3ccccc3C)c2C)c1`, the max response was 0.532%.
For `Cc1cc(N2C(=O)C(O)=C(C(=O)c3ccc(C)o3)C2c2ccc(OCc3ccccc3)cc2)no1` (stereo not drawn) the value was -59.9% (active); for `O=C(Nc1ccc(Cl)c(C(F)(F)F)c1)C1Cc2c(-c3ccccc3Oc3ccccc3)ccnc2O1` (stereo not drawn), 6.93%; for `Cc1c(C(=O)N/N=C/c2ccccc2)[nH]c2c([N+](=O)[O-])cccc12`, -0.171%.
Under `Cc1noc(C)c1-c1ccc(C(=O)NCc2ccncc2)c2occc12` stands 1.04%.
Under `C#Cc1ccc(NC(=O)C2(C)CCN2C(=O)Cc2ccc(-c3ccccc3)cc2)cc1` (stereo not drawn) stands 26.3%; under `CCCNC(=O)c1cc(C2CCCCN2C(=O)OC)on1` (stereo not drawn), -2.43%; under `COc1ccc(Cc2nnc(NC(=O)Cc3cccs3)s2)cc1`, -87.6% (active).
Turning to `COc1cccc(/C=C2\SC(=S)N(CCCC(=O)N3CCOCC3)C2=O)c1`, the max response is 1.86%.
Under `O=C(CSc1nnc(SCc2ccc(Cl)cc2)s1)N/N=C/c1ccccc1Cl` stands -9.79%; under `CCc1nc2c(OCc3ccc(F)c(F)c3)cccn2c1N(C)C(=O)c1ccco1`, -3.84%; under `N#Cc1ccc(/C=C2\CCn3c2nc2cc(C(=O)O)ccc2c3=O)cc1`, -10.5%.
For `CC1=C(C(=O)N2CCOCC2)CC(CC(=O)NCCCN(C)C)C(=O)N1Cc1ccc(C(C)(C)C)cc1` (stereo not drawn) the value was 1.54%.
Under `COC(=O)C[C@H]1C=C[C@@H](NS(=O)(=O)c2ccc(C)cc2)[C@@H](CO)O1` stands 0.772%; under `COc1cccc(/C=N/Nc2ccc(S(=O)(=O)Nc3ccccc3C(=O)O)cc2[N+](=O)[O-])c1O`, -74.4% (active); under `COc1ccc(-c2cc(C(=O)N(C)Cc3ccccc3)c3ccccc3n2)cc1`, 15.4%.
For the molecule `O=C(CCc1ccccc1)Nc1nn[nH]n1`, the max response was -6.47%.
Under `CCOC(=O)[C@]12CCCC=C1N(CCC1=CCCCC1)C(=O)[C@H](CC(=O)N1CCN(C(=O)c3ccco3)CC1)C2` stands -6.59%.
Consider `CC1(C(=O)NCc2cccc3ccccc23)CCN1Cc1ccc(-c2ccccc2)o1` (stereo not drawn), for which the max response was 25.6%.
Under `COc1cc(O)c2c(=O)c3c(O)c(O)ccc3oc2c1OC` stands -7.12%.
For the molecule `CC(=O)c1ccc(S(=O)(=O)N2CCC3(CC2)OCCO3)cc1`, the max response is 1.8%.
With `COc1ccc(C(C)(NC(C)=O)c2nc(-c3ccc(S(C)(=O)=O)cc3)cs2)cc1` (stereo not drawn), the max response is -2.22%.
Under `Cc1nn(CC(=O)Nc2ccc(F)cc2)c(=O)c2ccccc12` stands -3.79%.
Under `CC(=O)N1Cc2cc(C(=O)NCc3cccc(F)c3)nc(-c3cccc(C4=CCCCC4)c3)c2[C@H]1CCO` stands 12.2%.
For `CCS(=O)(=O)C1=NSC2=NC(=O)/C(=C\c3ccc(OS(=O)(=O)c4ccccc4)cc3)C(=N)N21` the value was -73.6% (active).
With `CC1(C(=O)Nc2ccc3c(c2)OCCO3)CSCC(=O)N1CCOc1ccccc1` (stereo not drawn), the max response was -1.05%.
For `COc1ccc(-c2cc3ccc(OCc4nn[nH]n4)cc3oc2=O)cc1` the value was -28.7%; for `N#CC1=C(N)Oc2[nH]c(=S)[nH]c(=O)c2C12C(=O)Nc1ccccc12` (stereo not drawn), -89.2% (active); for `CN1OC[C@@H]2CN(S(=O)(=O)c3cccc4ccccc34)[C@H](c3ccc(N4CCCCC4)cc3)C[C@@H]21`, 7.24%.
Under `CC(=O)c1ccc(S(=O)(=O)N2CCC(Oc3ccc(-n4cnnn4)cc3)CC2)cc1` stands -1.39%; under `CCN1CCN(CCNC(=O)c2ccc3c(c2)NC(=O)/C(=C\c2cccc(Cl)c2)S3)CC1`, -64.1% (active); under `CCN(CCN(C)C)C(=O)c1ccc2nc(C)c(N(C)C(=O)CCc3ccccc3)n2c1`, 10.1%.
For `COc1cccc(-c2cnc3c(NC(C)=O)cc(-c4cccc(NC(C)=O)c4)cn23)c1` the value was -7.23%.
`C/C(=N\NC(=O)c1ccc(NS(=O)(=O)c2cccs2)cc1)c1ccc2ccccc2c1`: the max response is -63% (active).
For `O=Cc1cn(CCOc2ccc(F)cc2)c2ccccc12` the value was 7.27%; for `CC(C)C[C@H]1CN([C@@H](Cc2ccccc2)CN2CCC[C@@H]2CN2C(=O)C(=O)NC[C@@H]2Cc2ccc(O)cc2)C(=O)C(=O)N1CCc1ccccc1`, -1.65%.
